An excerpt weighted towards active compounds, which were near 6.5% of everything screened.
FMDV antiviral = antivirals against foot and mouth disease virus; FMDV antiviral cell-based qHTS; Potency, µM (series often up to 57.9 µM), most hits filed as inhibitors; 410,000 tested, 1.2% active; AID 1159524; calls by dose curve; tested in HEK293T cells; note: read-out not given here; nearly all actives have a fitted effect of over 45% in size
HCMV inh = blocks human cytomegalovirus replication | HFF cells, HCMV-luciferase reporter, 72 h; hits give low values | activity change, negative = inhibition, % at 57.5 µM | 410,000 tested, 4.5% active | AID 1259415; in the data active = activity change below about -60%; inconclusive = no clear call, values can overlap the other calls; inactive = above about -39%
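Two-dose cell screen: HFF monolayers treated with compounds and infected with luciferase-expressing HCMV at 1 PFU/cell, 72 h at 37C, then lysed for luciferase measurement.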
Vaccinia Venus = inhibitors of vaccinia virus (Venus reporter); Vaccinia virus Venus reporter expression, fluorescence; 330,000 tested, 0.46% active; Potency, µM (highest dose often 36.5 µM), usual class: inhibitors; calls by dose curve; tested in A549 cells; note: nearly all actives have a fitted effect of over 30% in size
VACV mCherry inh = inhibitors of vaccinia virus infection (mCherry reporter signal). Vaccinia virus mCherry reporter infection, fluorescence. Potency, µM (titrated, usually from 36.5 µM), most hits filed as inhibitors. 310,000 tested, 0.63% active. AID 720579; calls by dose curve; tested in A549 cells; note: nearly all actives have a fitted effect of over 35% in size
Lassa entry inh = blocks Lassa virus binding to or entry into cells; Lassa virus pseudotype entry inhibition, cell reporter; Potency, µM (titrated, usually from 37.9 µM), actives largely listed as inhibitors; 300,000 tested, 1.2% active; AID 540256; calls by dose curve; tested in HEK293 cells; note: nearly all actives have a fitted effect of over 50% in size
Marburg entry inh = inhibitors of Marburg virus binding or cell entry | Potency, µM (top dose mostly 37.8 µM), actives largely listed as inhibitors | Marburg virus pseudotyped entry inhibition, cell reporter | 300,000 tested, 1.8% active; calls by dose curve; tested in HEK293 cells
Each line names hits and unclear results; the compound was inactive in the other large screens; ! = a repeat was not active.

COc1ccc(-c2cc(C(C)=O)c(C)n2CCC(=O)NC2CCCCC2)cc1	none (no result: Marburg entry inh)
CN(c1ccccc1)c1nc(N2CCCC2)nc(-n2ccnc2)n1	FMDV antiviral inconclusive, Vaccinia Venus inconclusive, Lassa entry inh inconclusive
COc1ccc(OCC(=O)N2CCc3c([nH]c4ccccc34)C2c2ccccn2)cc1 (configuration not stated)	HCMV inh -70 (no result: Lassa entry inh, Marburg entry inh)
O=[N+]([O-])c1cc2c(cc1/C=N/n1c(-c3ccccc3)n[nH]c1=S)OCO2	HCMV inh -100.0
O=C(O)Cc1ccc2sc(-c3ccccc3)nc2c1	none
O=C1N=C2C=CC=CC2N1C1CCN(CCCC(c2ccc(F)cc2)c2ccc(F)cc2)CC1 (configuration not stated)	none (no result: FMDV antiviral, HCMV inh, Vaccinia Venus, VACV mCherry inh, Lassa entry inh)
COc1cccc(NC(=O)c2cc(-c3ccccn3)nc3ccccc23)c1	none
COc1ccc(CNC(=O)CN2C(=O)COc3ccc(S(=O)(=O)Nc4ccccc4)cc32)cc1	none (no result: Marburg entry inh)
OCC1OC(n2ccc3c(NO)ncnc32)C(O)C1O (configuration not stated)	FMDV antiviral inconclusive, HCMV inh -98, Vaccinia Venus 1.1µM, VACV mCherry inh inconclusive, Lassa entry inh inconclusive, Marburg entry inh 0.32µM
CC(=O)C1=C(C)NC(SCC(=O)c2ccc(Cl)cc2)=C(C#N)C1c1ccco1 (configuration not stated)	Marburg entry inh inconclusive
CC(=O)N1c2ccc(C)cc2Sc2c1ccc1ccccc21	HCMV inh -61, Lassa entry inh inconclusive, Marburg entry inh inconclusive
Cc1c(/C(O)=C2/C(=O)C(=O)N(CCN3CCOCC3)C2c2ccccn2)cnn1-c1ccccc1 (configuration not stated)	FMDV antiviral 1.41µM, HCMV inh -78.2, Lassa entry inh inconclusive, Marburg entry inh inconclusive
CSc1nc2nccc(/C=C\c3ccccc3)n2n1	FMDV antiviral inconclusive, HCMV inh -106 (no result: Vaccinia Venus, VACV mCherry inh)
COc1cccc(/C=N/NC(=O)c2ccncc2)c1OC(=O)c1ccc(Br)cc1	VACV mCherry inh 4.5µM, Lassa entry inh inconclusive, Marburg entry inh inconclusive (no result: HCMV inh)
c1cncc(Nc2c3ccccc3nc3ccccc23)c1	HCMV inh -85.9, Vaccinia Venus inconclusive, Marburg entry inh inconclusive
COc1ccc(C(=O)OCC(=O)NC2CCCC2)cc1OC	none
O=C(CCc1ccccc1)NCC(=O)N/N=C/c1ccc2c(c1)OCO2	HCMV inh inconclusive, Marburg entry inh inconclusive
CCOc1cccc(/C=N/NC(=O)c2cccnc2)c1O	none (no result: Vaccinia Venus, VACV mCherry inh, Lassa entry inh, Marburg entry inh)
COc1ccc(C[C@H]2CN3C(=NC[C@H]3Cc3ccccc3)N2CCNC(=O)CCC2CCCCC2)cc1	HCMV inh inconclusive, Vaccinia Venus inconclusive, VACV mCherry inh 11.2µM (no result: Lassa entry inh, Marburg entry inh)
CCN(CC)C(=O)c1cccc(-c2csc(C(C)(O)c3ccc(F)c(F)c3)n2)c1 (configuration not stated)	FMDV antiviral 25µM, Vaccinia Venus inconclusive, VACV mCherry inh inconclusive (no result: HCMV inh, Lassa entry inh, Marburg entry inh)
Cc1ccc(-c2cc3ncc(C(=O)c4cc([N+](=O)[O-])ccc4O)cn3n2)cc1	FMDV antiviral inconclusive, VACV mCherry inh inconclusive
OCc1nc2ccccc2n1CC(O)Cn1ccc2ccccc21 (configuration not stated)	FMDV antiviral 28µM, HCMV inh inconclusive, Vaccinia Venus inconclusive (no result: VACV mCherry inh)
COc1ccc(C(=O)NCCS(=O)(=O)NCc2ccccc2)cc1	HCMV inh -98
COc1ccc(-c2cc3ccccc3oc2=O)cc1NC(=O)c1ccc([N+](=O)[O-])o1	HCMV inh -65.6, Vaccinia Venus inconclusive, VACV mCherry inh 11.2µM
CSc1ccc(-c2ccc3c(c2)CC(CNC(=O)Cn2nc(C)nc2C)O3)cc1 (configuration not stated)	none (no result: HCMV inh, Lassa entry inh, Marburg entry inh)
Cn1nnnc1Sc1ncnc2scc(-c3cccc(Br)c3)c12	none (no result: Vaccinia Venus, VACV mCherry inh, Lassa entry inh, Marburg entry inh)
CCOc1ccc(-c2n[nH]c3c2C(c2cccs2)N(c2ccc(Br)cc2)C3=O)cc1 (configuration not stated)	FMDV antiviral inconclusive, HCMV inh -98.6, Lassa entry inh inconclusive, Marburg entry inh inconclusive
CCCCCCCCCn1c2c(c(=N)c3c1CCC3)CCC2	FMDV antiviral 5.6µM, Vaccinia Venus inconclusive, VACV mCherry inh inconclusive, Lassa entry inh 1.4µM, Marburg entry inh inconclusive (no result: HCMV inh)
CCOC(=O)C(CC)Sc1ccc2nnc(CCNS(=O)(=O)c3ccc(C)cc3)n2n1 (configuration not stated)	none (no result: Marburg entry inh)
O=C(Cc1sc(-c2ccccc2Cl)nc1-c1ccccc1)Nc1ccc(F)cc1	HCMV inh -60.2, Marburg entry inh inconclusive (no result: VACV mCherry inh)
COc1ccc(S(=O)(=O)N2CCC[C@H]2C(=O)N2CCC[C@H]2C(=O)N[C@@H](C)c2ccccc2)cc1C	HCMV inh -101 (no result: Lassa entry inh, Marburg entry inh)
COCc1c(C(=O)N2CCN(C3CCCC3)CC2)cnn1-c1ncc2c(n1)-c1ccccc1CCC2	none (no result: HCMV inh, Lassa entry inh, Marburg entry inh)
CCN(CC)S(=O)(=O)c1ccc2c(c1)c(=O)c(C(=O)NCc1ccc(Cl)cc1)cn2C	VACV mCherry inh inconclusive, Lassa entry inh inconclusive
OCC1OC(n2cnc3c(NO)ncnc32)C(O)C1O (configuration not stated)	none (no result: FMDV antiviral, HCMV inh, Lassa entry inh, Marburg entry inh)
COc1cccc2c1[C@H](C=Cc1ccccc1)[C@@H]([C@H](O)CO)OC2	none (no result: FMDV antiviral, HCMV inh, Vaccinia Venus, VACV mCherry inh)
CSC1=NC(C)(C)C=C(/C=C/c2ccc(Cl)cc2)N1	FMDV antiviral 20µM, HCMV inh -74, Lassa entry inh inconclusive, Marburg entry inh inconclusive
COc1cc(=O)n2c(c1C(=O)N(C)Cc1nonc1C)CCN(Cc1c(F)cccc1F)CC2	none (no result: HCMV inh, Lassa entry inh, Marburg entry inh)
Cc1sc2ncnc(Sc3nnnn3-c3ccccc3)c2c1C	HCMV inh -71.3, Vaccinia Venus inconclusive, VACV mCherry inh 11.2µM!, Lassa entry inh inconclusive, Marburg entry inh inconclusive (no result: FMDV antiviral)
O=C(c1ccc2ncsc2c1)N1CCN(c2ccccc2Cl)CC1	HCMV inh inconclusive, Lassa entry inh inconclusive, Marburg entry inh inconclusive
COCCN(C)C(=O)c1cnn(-c2nccc(-c3cc(C)sc3C)n2)c1C	none (no result: HCMV inh, Lassa entry inh, Marburg entry inh)
CN(C)CCC1(C2=CCCC2)CC/C(=C/c2ccc(Cl)cc2)C1=O (configuration not stated)	HCMV inh -85.9, Vaccinia Venus 11.2µM, VACV mCherry inh inconclusive, Lassa entry inh 12.6µM, Marburg entry inh inconclusive
O=C(NCC1CCCO1)C1=CC2=NC(=S)N(c3ccccc3)C(=O)C2C=C1 (configuration not stated)	none (no result: FMDV antiviral, HCMV inh, Vaccinia Venus, VACV mCherry inh, Lassa entry inh)

High-throughput results as filed in PubChem.
